Measured values: PubChem BioAssay AID1159580 (chemical genetic matrix, 2015)
Screen size: about 5,500 compounds; about 2,000 (36%) were called active. Inconclusive results (about 18%) are left out. Rule as the data show it: active = normalized growth mostly below about 0.91 (no sharp cut-off); inconclusive = no clear call, values can overlap the other calls; inactive = mostly above about 0.92. The list shows a part of the results.

Test: chemical genetic growth profiling, strain panel (AID 1159580);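 also: tested at 20 µM; growth read once vehicle control cultures reached saturation at 30 °C; 1 = growth at the plate median or of vehicle wells; lower values mean less growth of the strain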
Conditions: S. cerevisiae deletion strains, growth OD
[1] = locus YDL101C, strain DUN1, hits give low values
[2] = locus YHR030C, strain SLT2, hits give low values

Measured: normalized growth

CC(C)(C)OC(=O)NC1CCN(C(=O)c2ccc(Cl)cc2Cl)CC1
inactive: locus YAL013W, strain DEP1, hits give low values 1 | locus YBR229C, strain ROT2, hits give low values 0.993 | locus YCL061C, strain MRC1, hits give low values 1.01 | [1] 0.995 | locus YDL134C, strain PPH21, hits give low values 0.999 | locus YDR150W, strain NUM1, hits give low values 0.95 | locus YEL061C, strain CIN8, hits give low values 1 | locus YGR078C, strain PAC10, hits give low values 1 | locus YGR229C, strain SMI1, hits give low values 1.01 | [2] 1.11 | locus YHR087W, strain rtc3, hits give low values 0.996 | locus YJL187C, strain SWE1, hits give low values 1.01 | locus YJR043C, strain POL32, hits give low values 0.997 | locus YJR075W, strain HOC1, hits give low values 0.999 | locus YKL190W, strain CNB1, hits give low values 1.01 | locus YLR039C, strain RIC1, hits give low values 1.02 | locus YLR058C, strain SHM2 (second series), hits give low values 1 | locus YLR085C, strain ARP6, hits give low values 1.03 | locus YLR262C, strain YPT6, hits give low values 1.09 | locus YML094W, strain GIM5, hits give low values 1.04 | locus YMR219W, strain ESC1, hits give low values 0.996 | locus YMR263W, strain SAP30, hits give low values 0.989 | locus YMR307W, strain GAS1, hits give low values 0.824 | locus YNL128W, strain TEP1, hits give low values 1.01 | locus YNL153C, strain GIM3, hits give low values 1 | locus YNL298W, strain CLA4 (second series), hits give low values 1.01 | locus YNL322C, strain KRE1, hits give low values 0.995 | locus YNR030W, strain Alg12, hits give low values 1.02 | locus YPL055C, strain LGE1, hits give low values 1.08 | locus YPL241C, strain CIN2, hits give low values 1.01 | locus YPR135W, strain CTF4, hits give low values 1

CC(C)(C)c1csc(NC(=O)c2ccc(Cl)cc2Cl)n1
inactive: locus YAR019C, strain CDC15, hits give low values 0.974 | locus YBL105C, strain PKC1, hits give low values 0.976 | locus YBR135W, strain CKS1, hits give low values 0.981 | locus YBR136W, strain MEC1, hits give low values 0.971 | locus YBR160W, strain CDC28, hits give low values 0.983 | locus YDL017W, strain CDC7, hits give low values 0.973 | locus YDL028C, strain MPS1, hits give low values 0.978 | [1] 0.962 | locus YDL108W, strain KIN28, hits give low values 0.98 | locus YDL132W, strain cdc53, hits give low values 0.978 | locus YDL214C, strain PRR2, hits give low values 0.919 | locus YDR052C, strain DBF4, hits give low values 0.991 | locus YDR054C, strain cdc34, hits give low values 0.961 | locus YDR226W, strain ADK1, hits give low values 0.97 | locus YDR477W, strain SNF1, hits give low values 0.963 | locus YER123W, strain YCK3, hits give low values 0.95 | locus YER133W, strain GLC7, hits give low values 0.94 | locus YFL009W, strain cdc4, hits give low values 0.966 | locus YFL029C, strain CAK1, hits give low values 0.973 | locus YFR003C, strain YPI1, hits give low values 0.964 | locus YFR019W, strain FAB1, hits give low values 0.972 | locus YFR028C, strain CDC14, hits give low values 0.975 | locus YGR040W, strain KSS1, hits give low values 0.954 | locus YGR052W, strain FMP48, hits give low values 0.938 | locus YGR092W, strain DBF2, hits give low values 0.93 | [2] 0.867 | locus YHR079C, strain IRE1, hits give low values 0.819 | locus YHR082C, strain KSP1, hits give low values 0.98 | locus YHR205W, strain SCH9, hits give low values 0.805 | locus YIL147C, strain SLN1, hits give low values 0.973 | locus YJL095W, strain BCK1, hits give low values 0.785 | locus YJL128C, strain PBS2, hits give low values 0.864 | locus YJL157C, strain FAR1, hits give low values 0.964 | locus YJR016C, strain ILV3, hits give low values 0.978 | locus YJR066W, strain TOR1 (second series), hits give low values 0.976 | locus YJR066W, strain TOR1, hits give low values 0.993 | locus YKL048C, strain ELM1, hits give low values 0.938 | locus YKL067W, strain YNK1, hits give low values 0.939 | locus YKL101W, strain HSL1, hits give low values 0.901 | locus YKL193C, strain SDS22, hits give low values 0.958 | locus YKL203C, strain TOR2, hits give low values 1.01 | locus YLR133W, strain CKI1, hits give low values 0.968 | locus YLR403W, strain SFP1, hits give low values 0.913 | locus YML070W, strain DAK1, hits give low values 0.9 | locus YMR001C, strain CDC5, hits give low values 0.972 | locus YMR205C, strain PFK2 (second series), hits give low values 0.931 | locus YMR277W, strain FCP1, hits give low values 0.97 | locus YNL006W, strain LST8, hits give low values 0.98 | locus YNL020C, strain ARK1, hits give low values 0.943 | locus YNL161W, strain CBK1, hits give low values 0.974 | locus YNL183C, strain NPR1, hits give low values 0.953 | locus YNL207W, strain RIO2, hits give low values 0.967 | locus YNL222W, strain SSU72, hits give low values 0.961 | locus YNL307C, strain MCK1 (second series), hits give low values 0.91 | locus YOL078W, strain AVO1, hits give low values 0.969 | locus YOL136C, strain PFK27, hits give low values 0.917 | locus YOR061W, strain CKA2, hits give low values 0.956 | locus YOR119C, strain RIO1, hits give low values 1.01 | locus YOR231W, strain MKK1, hits give low values 0.898 | locus YOR329C, strain SCD5, hits give low values 0.975 | locus YPL031C, strain PHO85, hits give low values 0.948 | locus YPL153C, strain RAD53, hits give low values 0.946 | locus YPL204W, strain HRR25, hits give low values 0.966 | locus YPL209C, strain IPL1, hits give low values 0.982 | locus YPR025C, strain CCL1, hits give low values 0.977 | locus YPR106W, strain ISR1, hits give low values 0.958 | locus YPR111W, strain DBF20, hits give low values 0.946 | strain NNK1, hits give low values 0.938 | strain TSCII, hits give low values 0.972
active: locus YLR113W, strain HOG1, hits give low values 0.716 | locus YPL256C, strain CLN2, hits give low values 0.843
